From PubChem BioAssay AID652115 (Broad Institute, 2013)
“And” between values parts separate entries of the source, which are not always exact repeats. Equal entries are not always repeated. Out of some 330,000 compounds screened, about 3,800 (1.2%) were called active. No stated cut-off is given here; in the data, active means inhibition above about 15%; inconclusive means no clear call, values can overlap the other calls; inactive means below that. The sample as a whole holds a higher share of actives than the screen did. A structure can be active in one record and inactive in another.

The compounds below were run against NAD-dependent protein deacylase sirtuin-5, mitochondrial (Homo sapiens) (UniProt Q9NXA8) (assay: blockers of sirtuin-5 deacylase activity – biochemical, fluorescence imaging, single point, set 5, primary screen (AID 652115)). Conditions: Purified SirT5, succinyl-peptide AMC, trypsin-coupled fluorescence; at 15 µM; stronger effect = higher value.
Sequence of NAD-dependent protein deacylase sirtuin-5, mitochondrial (Homo sapiens) (Q9NXA8 whole entry, looked up): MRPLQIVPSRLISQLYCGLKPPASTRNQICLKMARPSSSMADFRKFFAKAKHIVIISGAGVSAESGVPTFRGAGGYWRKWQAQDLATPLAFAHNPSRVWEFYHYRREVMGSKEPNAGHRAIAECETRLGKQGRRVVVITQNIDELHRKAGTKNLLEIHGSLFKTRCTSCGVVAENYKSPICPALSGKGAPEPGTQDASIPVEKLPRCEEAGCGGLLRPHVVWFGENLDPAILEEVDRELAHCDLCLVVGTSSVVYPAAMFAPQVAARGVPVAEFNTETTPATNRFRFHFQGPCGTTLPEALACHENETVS
`O=S(=O)(c1ccc(F)cc1)N1CC[C@@H]2[C@@H](CO)Nc3ccc(-c4ccccc4F)cc3[C@@H]21` was tested, and the inhibition was 7.3% (inactive). For `C=CCC[C@@H](Cc1ccc(F)cc1)C(=O)OC[C@@H](C)NC(=O)[C@H](CC=C)CC(=O)N(CCO)Cc1ccccc1`, the inhibition was -0.88% (inactive). `CO[C@@H]1CN(C)C(=O)c2cc(NC(=O)C3CC3)ccc2OC[C@H](C)N(CC2CC2)C[C@H]1C` was tested, and the inhibition was -3.23% (inactive). In the case of `Cc1ccc(Cn2cc(CN3CC(N4CCN(C)CC4)CS3(=O)=O)nn2)cc1` (stereo not given), the inhibition is reported as 3.71% (inactive). In the case of `Cc1noc(C)c1S(=O)(=O)N(C)C[C@@H]1OCCCC[C@@H](C)Oc2ccc(NC(=O)c3ccccc3)cc2C(=O)N([C@H](C)CO)C[C@H]1C`, the inhibition is reported as 0.24% (inactive). `C[C@@H]1CN([C@@H](C)CO)S(=O)(=O)c2ccc(C#CCC3CCCC3)cc2O[C@H]1CN(C)C(=O)CC1CC1` was tested, and the inhibition was 9.11% (inactive). With `CCCNC(=O)CCc1c(C)nc2c(c(C)nn2-c2ccccc2)c1C` the inhibition was -2.55% (inactive). With `C[C@H]1CN([C@@H](C)CO)C(=O)Cc2cc(NC(=O)Cn3cnnn3)ccc2O[C@H]1CN(C)Cc1ccc(C(=O)O)cc1` the inhibition was 18% (active). With `COc1ccc(C#Cc2cnc3c(c2)C(=O)N([C@H](C)CO)C[C@H](C)[C@H](CN(C)C(=O)CC2CC2)O3)cc1` the inhibition was 8.29% (inactive). In the case of `NC(=O)c1ccc(Nc2ccc3nonc3c2[N+](=O)[O-])cc1`, the inhibition is reported as 2.49% (inactive). With `O=C(Nc1ccc(C(F)(F)F)cc1)N[C@@H]1CC[C@H](CC(=O)N2CCCCC2)O[C@H]1CO` the inhibition was -2.54% (inactive). `O=C(NCCc1ccc(F)cc1)c1ccc2nccnc2c1` was tested, and the inhibition was 16% (active). With `O=C(Nc1cc(Cl)cc(Cl)c1)N[C@@H]1CC[C@H](CCNS(=O)(=O)c2cccc(F)c2)O[C@H]1CO` the inhibition was 2.03% (inactive). With `COC(=O)c1ccc(CSc2nnc(N)s2)o1` the inhibition was 16% (active). With `CCCN1C[C@@H](C)[C@@H](OC)CN(C)C(=O)c2cc(NC(=O)NC3CCCCC3)ccc2OC[C@H]1C` the inhibition was 0.947% (inactive). In the case of `Cc1cc(/C=N/Nc2ccc([N+](=O)[O-])cn2)c(C)n1-c1cccc(C(=O)O)c1`, the inhibition is reported as 17.7% (active). For `CCCC#Cc1ccc2c(c1)O[C@@H](CN(C)S(=O)(=O)c1cccc(OC)c1)[C@H](C)CN([C@@H](C)CO)S2(=O)=O`, the inhibition was 0.047% (inactive). For `CN(c1ccccc1)S(=O)(=O)c1ccc2[nH]c(=O)[nH]c2c1`, the inhibition was -0.22% (inactive). In the case of `Cc1cc2cc(CN(Cc3cccs3)Cc3nnnn3CC3CCCO3)c(=O)[nH]c2cc1C` (stereo not given), the inhibition is reported as -2.28% (inactive). `CCOC(=O)N1CCN(C(=O)C[C@@H]2C[C@@]3(C(=O)OC)CC(C)(C)CC=C3N(Cc3ccco3)C2=O)CC1` was tested, and the inhibition was -1.2% (inactive). `Cc1cc(C(=O)Nc2nnc(C3CC3)s2)c(C)s1` was tested, and the inhibition was -4.14% (inactive). In the case of `COc1ccc(NC(=O)N[C@H]2CC[C@H](CCn3cc(-c4ccccc4F)nn3)O[C@H]2CO)cc1`, the inhibition is reported as -0.072% (inactive). With `CCCN(C)C[C@H]1Oc2cc(-c3ccc(C)cc3)ccc2S(=O)(=O)N([C@H](C)CO)C[C@H]1C` the inhibition was 1.13% (inactive). In the case of `CCCNC(=O)N1CC(=O)N2[C@H](CO)[C@@H](c3ccc(-c4ccc(F)cc4)cc3)[C@H]2C1`, the inhibition is reported as 4.11% (inactive). For `Cc1ccc(S(=O)(=O)N2C[C@H](O)COC[C@H]3O[C@H](CC(=O)N[C@H]4CCN(Cc5ccccc5)C4)CC[C@@H]32)cc1`, the inhibition was -1.53% (inactive). With `C(=N\Nc1ccc2ccccc2n1)/c1ccc2c(c1)OCO2` the inhibition was 15.4% (active). `COc1ccc(Cl)cc1NC(=O)CN(C)Cc1ccc(OC)c(OC)c1` was tested, and the inhibition was -4.51% (inactive). For `COc1ccccc1NC(=O)N1CCCCN2[C@H](CO)[C@H](c3ccc(C#CC4CC4)cc3)[C@@H]2C1`, the inhibition was 0.625% (inactive). For `CCCNC(=O)C[C@H]1C[C@H]2c3cc(NC(=O)COC)ccc3O[C@H]2[C@H](CO)O1`, the inhibition was -2.28% (inactive). `C[C@H]1CN([C@@H](C)CO)C(=O)c2cccc(NS(=O)(=O)c3cccs3)c2O[C@H]1CN(C)Cc1ccc(C(=O)Nc2ccccc2N)cc1` was tested, and the inhibition was 5.63% (inactive). In the case of `C=C1c2c(Cl)ccc(O)c2C(O)=C2C(=O)[C@]3(O)C(O)=C(C(N)=O)C(=O)[C@@H](N(C)C)[C@@H]3[C@@H](O)C12` (stereo not given in full), the inhibition is reported as 35.9% (active). In the case of `CC(C)NC(=O)Nc1cccc2c1O[C@H](CN(C)S(=O)(=O)c1cccs1)[C@@H](C)CN([C@H](C)CO)C2=O`, the inhibition is reported as 23.7% (active). For `Cc1sc(NC(=O)c2ccc3ncsc3c2)c(C(N)=O)c1C`, the inhibition was -6.86% (inactive). For `C[C@H](NC(=O)[C@H]1N[C@H]2c3ccc(-c4ccc(C(=O)N(C)C)cc4)c(=O)n3C[C@H]2[C@@H]1CO)c1ccccc1`, the inhibition was -55.5% (inactive). For `CO[C@@H]1CN(C)C(=O)c2cc(NC(=O)C3CCC3)ccc2OC[C@H](C)N(Cc2nccs2)C[C@H]1C`, the inhibition was -1.69% (inactive). In the case of `COc1ccccc1OCc1nnc(SCC(N)=O)n1-c1ccccc1`, the inhibition is reported as -0.045% (inactive). For `CCOC(=O)c1c(-c2ccccc2)oc2ccc(OCC(N)=O)cc12`, the inhibition was 22.2% (active). For `COc1ccc(Cl)cc1NC(=O)COc1ccc2c(c1)OCO2`, the inhibition was -11.6% (inactive). `CCC(=O)N1[C@H](C(=O)NC2CCC2)[C@@H](CO)[C@@H]2Cn3c(cccc3=O)[C@@H]21` was tested, and the inhibition was -8.06% (inactive). With `CC(=O)Nc1ccc(CNc2nc(NCCN(C)C)nc3cc(-c4ccccc4)sc23)cc1` the inhibition was 2.52% (inactive). In the case of `C[C@@H]1CN([C@@H](C)CO)C(=O)c2ccccc2-c2ccccc2CO[C@H]1CN(C)C(=O)Nc1ccccc1`, the inhibition is reported as -1.46% (inactive). For `CCOc1cc(C)ccc1OCc1nnc(SCC(=O)Nc2cccc(C(=O)O)c2)n1-c1ccccc1`, the inhibition was 60.5% (active). `COc1cccc(C(=O)Nc2nc3ccc(S(C)(=O)=O)cc3s2)c1` was tested, and the inhibition was -3% (inactive). In the case of `O=C(C[C@@H]1CC[C@H](NC(=O)Nc2ccc(F)cc2)[C@H](CO)O1)NCc1ccccn1`, the inhibition is reported as 1.52% (inactive). With `C[C@@H]1CN([C@@H](C)CO)S(=O)(=O)c2ccc(-c3cccnc3)cc2O[C@H]1CN(C)CC1CCOCC1` the inhibition was 1.51% (inactive). For `Nc1nnc(SCC(=O)NCC(=O)Nc2ccc(F)c(F)c2F)s1`, the inhibition was 0.518% (inactive). In the case of `CO/N=C(\C(=O)N[C@@H]1C(=O)N2C(C(=O)O)=C(COC(C)=O)CS[C@H]12)c1csc(N)n1` (stereo in doubt), the inhibition is reported as -2.03% (inactive) and -4% (inactive) and 22.2% (active). `C[C@H]1CN([C@@H](C)CO)C(=O)c2cc(C#CC3CCCC3)cnc2O[C@@H]1CN(C)C(=O)Cc1ccccn1` was tested, and the inhibition was 0.934% (inactive). In the case of `C=CCC1=C/C(=C\c2c(N)n3nc(CC(=O)N4CCOCC4)sc3nc2=O)C=C(OC)C1=O`, the inhibition is reported as 31.6% (active). `CCOC(=O)Cc1ncccc1C(=O)Nc1ccc(OC)cc1` was tested, and the inhibition was 15.7% (active). In the case of `COCOCCn1cc(CN2CCS(=O)(=O)N(Cc3ccc(-c4ccccc4)cc3)C(CC(C)C)C2=O)nn1` (stereo not given), the inhibition is reported as -0.714% (inactive). With `CC(C)Oc1ccc(C(=O)NCC(=O)Nc2ccc3c(c2)CCC3)cc1` the inhibition was -4.19% (inactive). For `COc1ccc(S(=O)(=O)Nc2ccc3c(c2)C(=O)N([C@@H](C)CO)C[C@@H](C)[C@H](CN(C)Cc2ccc(C(F)(F)F)cc2)OCCCC[C@@H](C)O3)cc1`, the inhibition was 16.7% (active). For `C[C@H](CO)N1C[C@H](C)[C@H](CN(C)C(=O)CCC(F)(F)F)OCCCC[C@H](C)Oc2ccc(NS(=O)(=O)c3ccc(F)cc3)cc2C1=O`, the inhibition was 6.37% (inactive). `CC(C)NC(=O)N1CC(=O)N2[C@@H](CO)[C@H](c3ccc(C#CCN(C)C)cc3)[C@@H]2C1` was tested, and the inhibition was -1.28% (inactive). `C[C@H]1CN([C@@H](C)CO)C(=O)c2cc(-c3cccnc3)cnc2O[C@@H]1CN(C)C(=O)C1CC1` was tested, and the inhibition was -5.02% (inactive). For `CN(Cc1cccc2ncccc12)C(=O)CC1C(=O)NCCN1Cc1ccc(F)cc1` (stereo not given), the inhibition was 7.41% (inactive). With `CCCNC(=O)N1[C@H](CO)[C@@H](c2ccc(-c3ccc(C(=O)N(C)C)cc3)cc2)[C@@H]1C#N` the inhibition was 5.61% (inactive). For `CC1c2nc3ccccc3n2C(CC(=O)NCCCN2CCOCC2)C(=O)N1Cc1ccccc1` (stereo not given), the inhibition was 112% (active). In the case of `O=C(NCCc1ccc(F)cc1)c1ccc(S(=O)(=O)N2CCCCC2)cc1`, the inhibition is reported as -0.792% (inactive). In the case of `CO[C@@H]1CN(C)C(=O)c2ccc(NC(=O)Nc3ccccc3)cc2OC[C@H](C)N(C(=O)CC2CC2)C[C@@H]1C`, the inhibition is reported as 6.27% (inactive). In the case of `C[C@@H]1CN([C@H](C)CO)S(=O)(=O)c2ccc(C#CC3CCCC3)cc2O[C@@H]1CN(C)C(=O)Cc1ccncc1`, the inhibition is reported as 6.26% (inactive). For `CC=Cc1ccc2n(c1=O)C[C@H]1[C@H](CO)[C@@H](C(=O)NCC3CC3)N(Cc3nccs3)[C@@H]21` (mixture of isomers), the inhibition was 1.01% (inactive). In the case of `C[C@@H]1CN([C@H](C)CO)C(=O)Cc2cc(NC(=O)Cc3ccccc3)ccc2O[C@H]1CN(C)Cc1ccc(Oc2ccccc2)cc1`, the inhibition is reported as 11.3% (inactive). With `COc1cc(C)c(CN2CCN(C(=O)CCC(=O)c3ccc(C)s3)CC2)cc1OC` the inhibition was 19.2% (active).
